From PubChem BioAssay (NCATS)
Records with an inconclusive call do not appear. A call without a number means that no potency is given here. Calls of active or inactive are those of the source. Calls come from the whole dose curve; as a rule, active = well fitted inhibition curve with a large enough effect; inconclusive = small, poorly fitted or top-dose-only effect; inactive = flat fitted curve, though single readings scatter.

What follows are molecules tested against Aldehyde dehydrogenase, mitochondrial (Homo sapiens) (UniProt P05091) (assay: qHTS for Inhibitors of the Aldehyde Dehydrogenase Family (ALDH2) Primary screen (AID 2061308; note: nearly all actives have a fitted effect of over 55% in size)). Settings: ALDH2 enzyme inhibition qHTS, 1536-well; series mostly up to 56 µM.

SMILES | Potency
Cc1nc2ccccn2c1C(O)(c1ccccc1)c1ccccc1 | inactive
COc1cccc(-c2ccc3ncnc(NCc4cccc(F)c4)c3c2)c1 | inactive
CNc1nc(-c2ccc3c(N)n[nH]c3c2)cc(N2CC(C(=O)NC3CCCCC3)CCC2C)n1 (stereo unspecified) | inactive
COc1cc(O)c(C(CC(=O)N2CCC(Cc3ccccc3)CC2)c2ccc(OC)c(OC)c2)c(OC)c1 (stereo unspecified) | inactive
CS(=O)(=O)c1ccc(C(=O)OCC(=O)N2CCC(Cc3ccccc3)CC2)cc1[N+](=O)[O-] | inactive
COC(=O)c1ccccc1C(=O)Nc1nc(-c2ccccc2)cs1 | inactive
Clc1ccccc1-c1nc(NCc2ccc(-c3cccnc3)cc2)c2ccccc2n1 | inactive
Cc1ccc(S(=O)(=O)Nc2cc(C(=O)Nc3nc(-c4ccccc4)cs3)ccc2Cl)cc1 | inactive
CCNc1cccc(S(=O)(=O)N2CCCN(S(=O)(=O)c3ccc4c(c3)OCCO4)CC2)c1 | inactive
C=CCOc1cc(Cl)ccc1C(=O)NCCN(CC)CC | inactive
O=C(Nc1ccc2ccccc2c1)Nc1nnc(C2CCCCC2)s1 | inactive
Cc1nc(Nc2ccccc2)c2nc(-c3ccccc3)n(CCN3CCOCC3)c2n1 | inactive
COc1cc(-c2nc(Nc3ccc(F)c(F)c3)c3ccccc3n2)ccn1 | inactive
Cc1noc(-c2ccc(-c3ccc(CC(=O)O)cc3)cc2)c1NC(=O)O[C@H](C)c1ccccc1Cl | inactive
Cc1ccc(OCCn2c(CCNC(=O)c3cccc(C)c3)nc3ccccc32)cc1 | inactive
O=C(OCC#CCSc1nnc(-c2cccc3ccccc23)o1)C1CCCC1 | inactive
